Source: PubChem BioAssay (NCATS)
Records with an inconclusive call do not appear. Active and inactive are the calls of the source. Unless noted, the call rests on the fitted dose curve; in most records, active means well fitted curve in the direction sought with a large enough effect; inconclusive means small, poorly fitted or top-dose-only effect, or another doubt; inactive means no such curve, though single readings can be large; an effect the other way counts as inactive or inconclusive.

Legend:
[1] = target: Lysosomal acid glucosylceramidase (Homo sapiens) (UniProt P04062); experiment: Glucocerebrosidase-p2 (AID 348; in the data active means potency below about 10 µM; further: potency means the concentration at half of the fitted maximal effect); settings: purified GBA, blue fluorogenic substrate, 40 min
Sequence of Lysosomal acid glucosylceramidase (Homo sapiens) (P04062 whole entry, looked up): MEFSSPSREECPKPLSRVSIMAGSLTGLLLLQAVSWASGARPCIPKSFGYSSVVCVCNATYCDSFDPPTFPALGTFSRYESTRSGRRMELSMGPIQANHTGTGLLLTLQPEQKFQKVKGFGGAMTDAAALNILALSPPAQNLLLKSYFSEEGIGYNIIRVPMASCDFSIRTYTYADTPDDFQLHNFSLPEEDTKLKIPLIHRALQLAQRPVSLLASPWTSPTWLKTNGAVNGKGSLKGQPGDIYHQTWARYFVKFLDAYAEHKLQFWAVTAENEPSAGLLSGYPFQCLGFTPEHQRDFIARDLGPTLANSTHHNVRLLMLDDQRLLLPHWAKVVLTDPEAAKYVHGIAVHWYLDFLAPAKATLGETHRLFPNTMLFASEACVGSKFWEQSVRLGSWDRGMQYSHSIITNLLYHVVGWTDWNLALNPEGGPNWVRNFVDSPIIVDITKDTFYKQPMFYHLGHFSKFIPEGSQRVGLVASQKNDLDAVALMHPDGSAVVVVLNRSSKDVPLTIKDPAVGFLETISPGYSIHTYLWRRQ
Procedure, shortened: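 Normal human glucocerebrosidase (0.2 nM) with blue fluorogenic substrate (80 uM final) in citrate/phosphate pH 5.9 with 10mM sodium taurocholate, 0.01% tween-20; 40 min RT, NaOH/glycine stop; fluorescence Ex 365/Em 440; AC50 from a titration from 0.6 nM upwards.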

[2] = AP1 Signaling Pathway (AID 357; active means well fitted curve in either direction with a large enough effect, not every such curve was filed as active;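 further: ME-180 reporter cells stimulated with EGF at its EC50 level; on the % scale 0 is the no-effect control and ±100 the full control effect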); settings: ME-180 AP-1-bla reporter, EGF-induced, beta-lactamase ratio, 5 h; at 7.69 µM (top of the series) unless noted
Procedure, shortened: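 Beta-lactamase reporter under AP-1 response element, ME-180 background. Stimulus: EC50 EGF. Compound exposure 5 h, 37 °C. Detection: CCF4, 2.5 h RT, 460/530 nm. Values: AC50 from titration.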

[3] = target: Cytochrome P450 1A2 (Homo sapiens) (UniProt P05177); experiment: p450-cyp1a2 (AID 410; calls by dose curve; further: potency means the concentration at half of the fitted maximal effect;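 on activity change, negative = inhibition: -100% = full effect of reference inhibitor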); settings: recombinant CYP1A2, luciferin-ME demethylation, luminescence; series mostly up to 57 µM
Sequence of Cytochrome P450 1A2 (Homo sapiens) (P05177 whole entry, looked up): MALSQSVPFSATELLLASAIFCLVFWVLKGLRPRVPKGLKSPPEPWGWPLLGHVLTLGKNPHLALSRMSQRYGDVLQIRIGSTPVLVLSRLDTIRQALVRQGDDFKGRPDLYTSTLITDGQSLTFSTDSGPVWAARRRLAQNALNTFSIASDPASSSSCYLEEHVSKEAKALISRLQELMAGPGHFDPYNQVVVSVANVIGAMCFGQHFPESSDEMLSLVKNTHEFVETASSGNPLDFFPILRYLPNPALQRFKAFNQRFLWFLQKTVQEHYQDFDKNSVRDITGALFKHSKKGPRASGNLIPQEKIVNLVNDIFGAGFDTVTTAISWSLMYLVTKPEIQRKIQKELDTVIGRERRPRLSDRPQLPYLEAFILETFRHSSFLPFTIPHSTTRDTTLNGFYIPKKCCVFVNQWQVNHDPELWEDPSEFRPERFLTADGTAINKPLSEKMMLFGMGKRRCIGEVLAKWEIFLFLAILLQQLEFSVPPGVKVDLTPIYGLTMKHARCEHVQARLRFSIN
Procedure, shortened: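 20nM CYP1A2, 100uM Luciferin-ME (=Km), 100mM KPO4; cpd 10 min RT; +NADPH regen, 60 min RT; stop/detect 20 min; luminescence. Normalized to furafylline 57 uM = full inhibition.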

[4] = NFAT Signaling Pathway (AID 444; active means well fitted curve in either direction with a large enough effect, not every such curve was filed as active;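 further: carbachol stimulus at about its EC50 of 1 µM final; on the % scale 0 is the no-effect control and ±100 the full control effect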); settings: Jurkat NFAT-bla M1, carbachol, beta-lactamase ratio, 5 h; at 7.69 µM (top of the series) unless noted
Procedure, shortened: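 Jurkat cells with NFAT-driven β-lactamase reporter and co-expressed M1 receptor, stimulated with carbachol (final 1 uM, ~EC50), compound titration, 5 h at 37 °C. CCF4 loaded 1 h at RT; 460/530 nm ratio gave %activity and AC50.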

[5] = Stat Signaling Pathway (AID 446; active means well fitted curve in either direction with a large enough effect, not every such curve was filed as active;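 further: ME-180 cervical cancer cells given 40 pM IL-6 alongside compound; SIE-controlled beta-lactamase reporter measured as 460/530 nm FRET emission ratio; on the % scale 0 is the no-effect control and ±100 the full control effect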); settings: ME-180 (cervical carcinoma) SIE beta-lactamase reporter, IL-6 stimulated, 5 h; at 7.69 µM (top of the series) unless noted
Procedure, shortened: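 Emission at 460 and 530 nm (excitation 405 nm) reports SIE-controlled beta-lactamase in ME-180 cells. Cells received compound with 40 pM IL-6 for 5 hrs at 37 C; data scaled between 300 pM IL-6 and 125 nM JAK-inhibitor controls.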

[6] = target: Glucocorticoid receptor (Homo sapiens) (UniProt P04150); experiment: GR-GFP Redistribution (AID 450;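 active means compounds whose dose series gives a full or clear partial fitted curve of increased nuclear translocation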; further: potency means the concentration at half of the fitted maximal effect); settings: U2OS GR-GFP nuclear translocation, laser cytometry, 2 h
Sequence of Glucocorticoid receptor (Homo sapiens) (P04150 whole entry, looked up, the tested form may be a part): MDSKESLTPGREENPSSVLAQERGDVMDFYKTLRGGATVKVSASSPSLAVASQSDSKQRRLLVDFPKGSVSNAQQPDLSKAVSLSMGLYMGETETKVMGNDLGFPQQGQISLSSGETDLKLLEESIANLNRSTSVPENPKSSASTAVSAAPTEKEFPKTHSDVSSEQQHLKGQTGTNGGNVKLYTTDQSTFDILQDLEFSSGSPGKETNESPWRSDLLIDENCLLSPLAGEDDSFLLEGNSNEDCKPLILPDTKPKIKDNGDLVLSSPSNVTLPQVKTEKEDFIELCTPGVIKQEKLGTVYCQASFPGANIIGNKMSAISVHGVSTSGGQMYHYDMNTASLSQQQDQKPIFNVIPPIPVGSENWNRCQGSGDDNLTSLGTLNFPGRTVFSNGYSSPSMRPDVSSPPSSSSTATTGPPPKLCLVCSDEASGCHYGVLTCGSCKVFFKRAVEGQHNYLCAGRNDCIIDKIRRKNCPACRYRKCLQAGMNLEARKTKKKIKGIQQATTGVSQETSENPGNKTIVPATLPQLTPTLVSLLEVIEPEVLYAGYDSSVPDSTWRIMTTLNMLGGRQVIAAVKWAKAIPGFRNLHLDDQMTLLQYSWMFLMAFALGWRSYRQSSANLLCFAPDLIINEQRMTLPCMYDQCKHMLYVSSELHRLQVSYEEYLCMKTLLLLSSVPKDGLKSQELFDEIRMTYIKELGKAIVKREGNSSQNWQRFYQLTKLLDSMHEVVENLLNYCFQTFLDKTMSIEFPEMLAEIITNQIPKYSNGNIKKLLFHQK

[7] = target: Glucocorticoid receptor (Homo sapiens) (UniProt P04150); experiment: GR-EFC Redistribution (AID 451; calls by dose curve; further: potency means the concentration at half of the fitted maximal effect); settings: CHO-K1 GR-EFC translocation, beta-gal luminescence, 2 h
Procedure, shortened: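 CHO-K1 cells expressing nuclear EA and GR-ED fragments of b-gal; compounds titrated up to 46 uM final, 2 h at 37 C. GR nuclear translocation read as complemented b-gal luminescence after 1 h RT detection.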

[8] = target: Mitogen-activated protein kinase 10 (Mus musculus) (UniProt Q61831); experiment: JNK3 AlphaScreen Assay (AID 530; active means well fitted curve in either direction with a large enough effect, not every such curve was filed as active;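 further: kinase came from lysate of stimulated human HepG2 cells; signal reports phosphorylation of biotinylated GST-cJun 1-79 at Ser73 with 10 µM ATP; on the % scale 0 is the no-effect control and ±100 the full control effect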); settings: JNK3 lysate, c-Jun phosphorylation; series mostly up to 57.1 µM
Procedure, shortened: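 HepG2 lysate (IL-1b/TNFa pre-activated) + biotin-GST-cJun 1-79 + anti-pSer73 cJun; cpd titration, 15 min RT; ATP 10 uM start; Tris pH 7.6, MgCl2, DTT, vanadate; beads in EDTA buffer; AlphaScreen.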

[9] = target: 3',5'-cyclic-AMP phosphodiesterase 4B (Homo sapiens) (UniProt Q07343); experiment: qHTS Assay for Inhibitors of PDE-IV (AID 607; active means well fitted activation curve with a large enough effect in the main read-out, with a control signal flat, not every such curve was filed as active; further: % of control where 0% means no effect); settings: HEK293 ACTOne CNG channel cells, membrane potential fluorescence; series mostly up to 22.9 µM
Sequence of 3',5'-cyclic-AMP phosphodiesterase 4B (Homo sapiens) (Q07343 whole entry, looked up): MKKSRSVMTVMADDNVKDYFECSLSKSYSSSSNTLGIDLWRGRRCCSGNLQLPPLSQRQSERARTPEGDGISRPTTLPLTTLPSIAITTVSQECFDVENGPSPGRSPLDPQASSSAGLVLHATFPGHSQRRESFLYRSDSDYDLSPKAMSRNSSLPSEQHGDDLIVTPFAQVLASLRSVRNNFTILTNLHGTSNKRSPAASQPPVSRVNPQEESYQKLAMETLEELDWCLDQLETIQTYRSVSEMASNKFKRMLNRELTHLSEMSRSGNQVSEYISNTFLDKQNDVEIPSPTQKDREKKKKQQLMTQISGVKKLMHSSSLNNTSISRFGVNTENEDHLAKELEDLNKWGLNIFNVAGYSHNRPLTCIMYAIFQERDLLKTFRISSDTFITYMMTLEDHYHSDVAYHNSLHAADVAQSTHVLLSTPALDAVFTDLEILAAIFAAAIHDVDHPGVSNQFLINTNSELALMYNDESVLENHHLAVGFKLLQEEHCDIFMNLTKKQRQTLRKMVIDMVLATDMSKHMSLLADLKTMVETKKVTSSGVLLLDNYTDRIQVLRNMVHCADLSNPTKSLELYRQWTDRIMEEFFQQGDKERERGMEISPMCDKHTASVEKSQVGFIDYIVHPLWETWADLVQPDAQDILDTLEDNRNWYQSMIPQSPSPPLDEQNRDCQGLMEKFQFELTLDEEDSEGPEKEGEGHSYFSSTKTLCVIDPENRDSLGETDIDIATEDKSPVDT
Procedure, shortened: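 The readout is membrane depolarisation from a cAMP-sensing CNG channel, detected with a potential dye at ex 535/em 590. Cells were HEK293-derived (endogenous PDE-IV) at 1000 cells/well, titrated up to 22.9 uM final.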

[10] = target: Cytochrome P450 2C9 (Homo sapiens) (UniProt P11712); experiment: qHTS Assay for Inhibitors and Substrates of Cytochrome P450 2C9 (AID 883); settings: recombinant CYP2C9, luciferin-H luminescence, 60 min; series mostly up to 57.1 µM; further: on the % scale 0 is the no-effect control and ±100 the full control effect; nearly all actives have a fitted effect of over 60% in size
Sequence of Cytochrome P450 2C9 (Homo sapiens) (P11712 whole entry, looked up): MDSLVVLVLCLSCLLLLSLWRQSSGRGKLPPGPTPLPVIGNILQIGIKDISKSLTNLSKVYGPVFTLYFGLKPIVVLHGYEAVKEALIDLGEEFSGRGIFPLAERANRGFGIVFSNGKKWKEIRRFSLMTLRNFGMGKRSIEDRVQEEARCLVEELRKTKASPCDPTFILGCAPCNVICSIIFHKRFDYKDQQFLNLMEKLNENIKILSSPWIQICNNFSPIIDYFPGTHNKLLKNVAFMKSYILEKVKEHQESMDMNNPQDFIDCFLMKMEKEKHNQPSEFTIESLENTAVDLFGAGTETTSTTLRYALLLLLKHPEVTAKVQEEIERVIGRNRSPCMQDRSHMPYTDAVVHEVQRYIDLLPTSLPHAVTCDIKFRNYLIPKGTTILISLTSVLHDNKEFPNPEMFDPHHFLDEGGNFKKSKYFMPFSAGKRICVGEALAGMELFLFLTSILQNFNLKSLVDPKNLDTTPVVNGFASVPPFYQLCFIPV
Procedure, shortened: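 Signal: luciferase luminescence reporting luciferin produced by CYP2C9. Conditions: 10nM enzyme, Luciferin-H 100uM at KM, 25mM KPO4, 37C, 60 min NADPH-driven reaction. Reference: 57uM sulphaphenazole as 100% inhibition.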

[11] = target: Cytochrome P450 3A4 (Homo sapiens) (UniProt P08684); experiment: qHTS Assay for Activators of Cytochrome P450 3A4 (AID 885); settings: recombinant CYP3A4, Luciferin-PPXE luminescence, 60 min; series mostly up to 57.1 µM; further: nearly all actives have a fitted effect of over 65% in size
Sequence of Cytochrome P450 3A4 (Homo sapiens) (P08684 whole entry, looked up): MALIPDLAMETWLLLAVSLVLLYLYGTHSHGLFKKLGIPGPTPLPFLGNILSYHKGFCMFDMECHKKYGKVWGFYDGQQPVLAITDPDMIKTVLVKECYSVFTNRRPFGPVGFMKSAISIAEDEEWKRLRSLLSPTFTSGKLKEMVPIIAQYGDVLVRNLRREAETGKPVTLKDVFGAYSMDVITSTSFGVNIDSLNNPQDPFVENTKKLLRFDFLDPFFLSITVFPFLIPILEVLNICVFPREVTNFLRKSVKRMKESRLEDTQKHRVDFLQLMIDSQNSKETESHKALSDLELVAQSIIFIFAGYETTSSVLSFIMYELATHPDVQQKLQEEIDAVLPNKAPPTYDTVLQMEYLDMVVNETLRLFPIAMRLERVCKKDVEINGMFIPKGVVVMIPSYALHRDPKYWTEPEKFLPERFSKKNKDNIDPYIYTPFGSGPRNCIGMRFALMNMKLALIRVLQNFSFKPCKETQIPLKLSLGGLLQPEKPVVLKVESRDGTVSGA
Procedure, shortened: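 Activators are scored by enhanced luminescence from CYP3A4 conversion of luciferin-PPXE (25uM, equal to KM) to luciferin, after 60 min at RT with an NADPH-regenerating system.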

[12] = qHTS Assay for Lipid Storage Modulators (AID 1519; calls by dose curve); settings: Drosophila S3 cells, BODIPY lipid droplet/cell ratio, laser cytometry, cells loaded with oleic acid; for activity change, negative = inhibition: at 57.5 µM (top of the series)
Procedure, shortened: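 Cells seeded at 5,000 per well were treated with compounds over a concentration series and loaded with oleic acid (400 uM, as added). Lipid droplet fluorescence (488 nm excitation, 500-530 nm channel) was read by laser-scanning cytometry and normalized to 20 uM Triacsin C.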

[13] = target: Dual specificity protein kinase CLK4 (Homo sapiens) (UniProt Q9HAZ1); experiment: qHTS Assay for Inhibitors of CDC-like Kinase 4 (Kinase-Glo Assay) (AID 1770); settings: recombinant Clk4, Kinase-Glo ATP depletion luminescence; series mostly up to 66.7 µM; further: nearly all actives have a fitted effect of over 65% in size; further: potency means the concentration at half of the fitted maximal effect
Sequence of Dual specificity protein kinase CLK4 (Homo sapiens) (Q9HAZ1 whole entry, looked up): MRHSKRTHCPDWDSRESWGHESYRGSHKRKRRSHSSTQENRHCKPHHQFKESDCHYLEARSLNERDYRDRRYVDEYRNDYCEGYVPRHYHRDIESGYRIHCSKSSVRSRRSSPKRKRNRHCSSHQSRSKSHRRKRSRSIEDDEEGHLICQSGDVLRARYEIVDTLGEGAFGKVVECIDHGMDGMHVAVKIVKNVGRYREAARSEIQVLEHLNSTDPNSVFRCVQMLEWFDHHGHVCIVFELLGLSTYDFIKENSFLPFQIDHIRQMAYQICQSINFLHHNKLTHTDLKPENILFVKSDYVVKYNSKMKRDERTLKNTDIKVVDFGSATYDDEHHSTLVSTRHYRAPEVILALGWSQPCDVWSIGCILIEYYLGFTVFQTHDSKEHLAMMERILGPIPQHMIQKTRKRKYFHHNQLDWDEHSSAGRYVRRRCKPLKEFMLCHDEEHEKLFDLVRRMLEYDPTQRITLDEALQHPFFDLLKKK
Procedure, shortened: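 Recombinant human Clk4 (25 nM) phosphorylated RS repeat peptide (100 uM) with 1 uM ATP in Tris pH 7.5/MgCl2/EGTA/DTT/Triton buffer for 4.5 h at room temperature. Residual ATP was quantified by Kinase-Glo luciferase luminescence.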

[14] = target: Dual specificity protein kinase CLK4 (Homo sapiens) (UniProt Q9HAZ1); experiment: qHTS Assay for Inhibitors of CDC-like Kinase 4 (ADP-Glo Assay) (AID 1771); settings: recombinant CLK4, ADP-Glo luminescence; series mostly up to 80 µM; further: nearly all actives have a fitted effect of over 70% in size; further: potency means the concentration at half of the fitted maximal effect
Procedure, shortened: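 25 nM Clk4, 100 uM RS peptide, 1 uM ATP (final); 2 mM MgCl2, 0.5 mM EGTA, 2.5 mM DTT, 0.01% Triton X-100; 1 hr RT. ADP-Glo readout: ATP depletion 45 min, conversion/luciferase 30 min, luminescence.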

[15] = target: Dual specificity protein kinase CLK4 (Homo sapiens) (UniProt Q9HAZ1); experiment: qHTS Assay for Inhibitors of CDC-like Kinase 4 (ADP-FP Assay) (AID 1795); settings: Transcreener ADP fluorescence polarization; series mostly up to 50 µM; further: nearly all actives have a fitted effect of over 60% in size; further: potency means the concentration at half of the fitted maximal effect
Procedure, shortened: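 Recombinant human Clk4 (6.25 nM) phosphorylated RS repeat peptide (100 uM) with 1 uM ATP in Tris pH 7.5/MgCl2/EGTA/DTT/Triton buffer for one hour. ADP was quantified by Transcreener competitive fluorescence polarization against an ADP calibration curve.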

[16] = target: Ubiquitin carboxyl-terminal hydrolase 1 (Homo sapiens) (UniProt O94782); experiment: Inhibitors of USP1/UAF1: Pilot qHTS (AID 504865); settings: purified USP1/UAF1, Ub-rhodamine cleavage fluorescence; series mostly up to 54.9 µM;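 further: rhodamine fluorescence freed from ubiquitin-rhodamine substrate followed over time; top concentration of the series differs between compounds; on the % scale 0 is the no-effect control and ±100 the full control effect; nearly all actives have a fitted effect of over 35% in size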
Sequence of Ubiquitin carboxyl-terminal hydrolase 1 (Homo sapiens) (O94782 whole entry, looked up): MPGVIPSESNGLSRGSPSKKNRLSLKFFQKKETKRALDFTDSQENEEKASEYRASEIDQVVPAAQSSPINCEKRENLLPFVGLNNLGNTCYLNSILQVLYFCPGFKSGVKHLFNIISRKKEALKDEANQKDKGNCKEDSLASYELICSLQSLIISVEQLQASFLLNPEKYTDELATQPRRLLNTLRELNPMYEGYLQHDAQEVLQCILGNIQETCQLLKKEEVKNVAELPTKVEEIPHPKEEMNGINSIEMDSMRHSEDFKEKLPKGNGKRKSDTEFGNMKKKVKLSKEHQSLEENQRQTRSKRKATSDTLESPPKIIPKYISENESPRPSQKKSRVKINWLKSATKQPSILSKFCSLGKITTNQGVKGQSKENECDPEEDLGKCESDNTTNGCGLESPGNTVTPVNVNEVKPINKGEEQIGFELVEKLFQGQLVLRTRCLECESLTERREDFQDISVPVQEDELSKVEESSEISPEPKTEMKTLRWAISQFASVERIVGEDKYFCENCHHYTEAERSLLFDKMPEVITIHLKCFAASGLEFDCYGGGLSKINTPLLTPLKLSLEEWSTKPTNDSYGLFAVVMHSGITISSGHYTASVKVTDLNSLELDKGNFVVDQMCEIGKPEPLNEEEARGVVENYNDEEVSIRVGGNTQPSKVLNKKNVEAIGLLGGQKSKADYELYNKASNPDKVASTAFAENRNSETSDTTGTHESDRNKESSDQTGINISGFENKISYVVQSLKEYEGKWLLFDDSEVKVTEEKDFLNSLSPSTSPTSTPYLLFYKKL
Procedure, shortened: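 USP1/UAF1 complex (1nM) preincubated with compound 15 min at room temperature, then Ub-Rho substrate (150nM final) added. Fluorescence read kinetically at 480/540 nm, 6 reads every 60 seconds. Buffer: 50mM HEPES pH 7.8, 0.5mM EDTA, 0.1 mg/ml BSA, 1mM TCEP, 0.01% Tween-20.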

[17] = Primary qHTS for small molecule stabilizers of the endoplasmic reticulum resident proteome: Secreted ER Calcium Modulated Protein (SERCaMP) assay (AID 1508630); settings: SH-SY5Y GLuc-SERCaMP (Gaussia luciferase released on ER calcium loss) secretion, thapsigargin, luminescence; series mostly up to 38.4 µM; further: on the % scale 0 is the no-effect control and ±100 the full control effect
Procedure, shortened: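 The SH-SY5Y reporter protocol was run at 3 concentrations up to 38.3 uM (primary) or 11 concentrations (follow-up): 16 h compound, 100 nM thapsigargin for 4 h, then extracellular luciferase luminescence.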

[18] = target: Cytochrome P450 3A4 (Homo sapiens) (UniProt P08684); experiment: qHTS Assay for Inhibitors and Substrates of Cytochrome P450 3A4 (AID 884); settings: recombinant CYP3A4, Luciferin-PPXE luminescence; series mostly up to 57.1 µM; further: potency means the concentration at half of the fitted maximal effect; nearly all actives have a fitted effect of over 50% in size
Procedure, shortened: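 Luminescent readout of luciferin produced by CYP3A4 (20 nM) dealkylation of Luciferin-PPXE, 25 uM (its KM). NADPH-driven reaction ran 60 min at RT after 10 min compound preincubation; data scaled to 57 uM ketoconazole as 100% inhibition.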

[19] = measured here: cell count channel max response
[20] = measured here: lipid channel max response

Compound | Potency [1] | activity change, negative = inhibition [2] | Potency [3] | activity change, negative = inhibition [4] | activity, negative = inhibition [5] | Potency [6] | Potency [7] | outcome [8] | Potency [9] | Potency [10] | Potency [11] | activity change, negative = inhibition [12] | max response [12, 19] [%] | max response [12, 20] [%] | Potency [13] | Potency [14] | Potency [15] | Potency [16] | Potency [17] | Potency [18]
CN(C)c1ncc2nc(-c3cc(F)cc(F)c3)c(=O)n(CCC#N)c2n1 | > 11.4 µM (inactive) | 4.37% (inactive) | inactive | 29.2% (inactive) | 2.22% (inactive) | > 9.22 µM (inactive) | > 46 µM (inactive) | inactive | inactive | inactive | inactive | 3.22% (inactive) | 19.6 | 21.3 | inactive | inactive | inactive | inactive | inactive | 
FC(F)(F)c1ccccc1-c1nc(NCCN2CCOCC2)c2ccccc2n1 | > 11.4 µM (inactive) | -6.06% (inactive) | 12.6 µM (active) | 6.4% (inactive) | 3.19% (inactive) | > 46 µM (inactive) | > 46 µM (inactive) | inactive | inactive |  | inactive | 4.77% (inactive) | 18.8 | 21.5 | inactive | inactive | inactive | inactive | inactive | 7.94 µM (active)
COCCn1c(=O)c(C)nc2cnc(N3CCN(C)CC3)nc21 | > 11.4 µM (inactive) | -5.64% (inactive) | 15.8 µM (active) | 4.52% (inactive) | -3.76% (inactive) | > 9.22 µM (inactive) | > 46 µM (inactive) | inactive | inactive | inactive |  | 2.08% (inactive) | 3.08 | 2.85 | inactive | inactive | inactive | inactive | inactive | 
COc1ncc2nc(-c3cc(F)cc(F)c3)c(=O)n(-c3ccccc3)c2n1 | > 11.4 µM (inactive) | -20.2% (inactive) | 1.26 µM (active) | -3.83% (inactive) | -1.05% (inactive) | > 9.22 µM (inactive) | > 46 µM (inactive) | inactive | inactive |  |  | 3.41% (inactive) | 11.4 | 11.8 | inactive | inactive | inactive | inactive | inactive | 
COc1ccc(-n2c(=O)cnc3cnc(N(C)C)nc32)cc1 | > 11.4 µM (inactive) | -17.5% (inactive) | 5.01 µM (active) | 15.7% (inactive) | -7.93% (inactive) | > 9.22 µM (inactive) | > 46 µM (inactive) | inactive | inactive |  | inactive | 5.53% (inactive) | 17.5 | 21.2 | 11.2 µM (active) | 12.6 µM (active) | 11.2 µM (active) | inactive | inactive | 
